Test system: Plasmodium falciparum
Assay: GSK_TCMDC: Inhibition of Plasmodium falciparum 3D7 in whole red blood cells, using parasite LDH activity as an index of growth. Test compounds present at 2uM
Format: functional

Compared with `CS(=O)(=O)c1cccc(-c2cnc3[nH]cc(-c4ccc(C(=O)O)cc4)c3c2)c1`, `CS(=O)(=O)c1ccc(CNCc2ccc(-c3cccc(-c4nc5cc(C(F)(F)F)ccc5[nH]4)c3)cc2)cc1.O=C(O)C(F)(F)F` is higher in Inhibition: 99% for the first, 100% for the second.

First: Br.CC(CON1C(N)=NC(N)=NC1(C)C)Cc1ccc(Cl)cc1Cl (stereo not given)
Second: CC(O)C(=O)O.CCOc1ccc2nc3cc(N)ccc3c(N)c2c1
The Inhibition of the first is lower: 92% for the first, 98% for the second.

Compared with `O=C(Nc1cccc(-c2ccc(-c3nc4cc(C(F)(F)F)ccc4[nH]3)cc2)c1)c1cccnc1`, `NC(=O)C1CCN(Cc2ccc(-c3cccc(-c4nc5cc(F)ccc5[nH]4)c3)cc2)CC1.O=C(O)C(F)(F)F` is lower in Inhibition: 100% for the first, 90% for the second.

First: Cc1ccc(S(=O)(=O)N2CCCN(C(=O)c3cc(-c4ccccc4)[nH]n3)CC2)cc1
Second: O=C(Nc1cccc(CN2CCCN(Cc3ccc(O)cc3)CC2)c1)c1cc2ccccc2s1.O=C(O)C(F)(F)F
The Inhibition of the first is lower: 96% for the first, 100% for the second.

First: Cc1nnc(NC(=O)c2cn(-c3ccccc3)nc2-c2ccccc2C)o1
Second: Nc1c2ccccc2nc2ccc(-c3ccccc3)cc12
The Inhibition of the first is lower: 93% for the first, 100% for the second.

Compared with `CN(C)CCNCc1cccc(-c2cccc(-c3nc4ccccc4[nH]3)c2)c1.O=C(O)C(F)(F)F`, `COCCNCc1ccc(-c2cccc(CNc3ccc(OC)cc3)c2)cc1.O=C(O)C(F)(F)F` is lower in Inhibition: 100% for the first, 94% for the second.

First: Cl.O=C(CNC1=NCCN1)Nc1ccc(NC(=O)Nc2ccc(NC(=O)CNC3=NCCN3)cc2)cc1
Second: Cc1ccc(NC(=O)Nc2ccc(Br)cc2)cc1OCCN(C)C
The Inhibition of the first is higher: 90% for the first, 84% for the second.

`CCN(CCCN1CCCCC1)c1cc(C)nc(Nc2ccc(C(F)(F)F)cc2)n1.O=C(O)C(F)(F)F` and `CCN(CCCN1CCCCC1)c1cc(C)nc(Nc2ccc(C)cc2C(F)(F)F)n1.O=C(O)C(F)(F)F` are the same in Inhibition: 100% for the first, 100% for the second.

Compared with `COc1cc(N)c(Cl)cc1C(=O)NC1CCC(NCC2CCCCC2)CC1.Cl` (stereo not given), `O=C(/C=C/c1ccc(Cl)c(Cl)c1)NC1CCC(CN2CCC(c3nc4cc(O)ccc4[nH]3)CC2)CC1` (stereo not given) is higher in Inhibition: 90% for the first, 100% for the second.

First: CC(C)CCN1CCC(Oc2cccc(NC(=O)c3ccc(C(F)(F)F)cc3)c2)CC1.O=C(O)C(F)(F)F
Second: COc1cccc(-c2csc(C(=O)NCC3CCN(Cc4ccc(C(C)(C)C)cc4)C3)c2)c1.O=C(O)C(F)(F)F (stereo not given)
The Inhibition of the first is higher: 98% for the first, 95% for the second.

Going from `CC(C)CNCc1cccc(-c2ccccc2CN(C(=O)NCCc2ccccc2)C2CCN(Cc3ccccc3)CC2)c1.O=C(O)C(F)(F)F` to `CC(C)CNCc1cccc(-c2ccccc2CNC2CCN(Cc3ccccc3)CC2)c1.O=C(O)C(F)(F)F`, the Inhibition rises from 89% to 100%.

First: CC(C)Cn1cc(C2CCN(CCN3CCC(CNC(=O)c4ccc(NC(=O)c5cc(Cl)cc(Cl)c5)cc4)CC3)CC2)c2ccccc21
Second: O=C(NCCCCCN1CCC(c2c[nH]c3ccccc23)CC1)Nc1cccc(Cl)c1
The Inhibition of the first is higher: 91% for the first, 86% for the second.

`COc1ccc2nc(SC(C)C(=O)c3c[nH]c4ccccc34)[nH]c2c1` (stereo not given) and `COc1ccc(NC(=O)[C@H](CC(C)C)Nc2cc(C)nc(NCc3ccccc3C)n2)cc1.O=C(O)C(F)(F)F` are the same in Inhibition: 100% for the first, 100% for the second.

`CC1(C)CCC(C)(C)c2c1ccc(C1CCN(CCCCNC(=O)c3ccc(-c4ccc(Cl)cc4)cc3)CC1)c2O` and `Cc1oc(-c2ccc(Cl)cc2)cc1C(=O)NCCC1CCN(CCCCCNC(=O)/C=C/c2ccc(Cl)c(Cl)c2)CC1` are the same in Inhibition: 100% for the first, 100% for the second.

First: CN(C)CCC1CCN(CCS(=O)(=O)c2cccc(Nc3ccc(-c4cccc(F)c4)cn3)c2)CC1
Second: CN1CCC(C(=O)N(Cc2ccc(-c3ccc(CNCCc4ccc(S(C)(=O)=O)cc4)cn3)cc2)Cc2cccc(F)c2)CC1.O=C(O)C(F)(F)F
The Inhibition of the first is higher: 100% for the first, 98% for the second.

Compared with `COc1ccc(S(=O)(=O)N(c2cc(Br)cc3c2OCC3)S(=O)(=O)c2ccc(OC)c(N3CCN(C)CC3)c2)cc1N1CCN(C)CC1`, `Cc1cccc(C)c1OC(=O)C(C)C(O)C1(Sc2ccccc2)CCN(C)CC1` (stereo not given) is higher in Inhibition: 81% for the first, 98% for the second.

First: Cc1cc(N[C@@H](CC(C)C)C(=O)NCc2cccs2)nc(NCCc2cccs2)n1.O=C(O)C(F)(F)F
Second: O=C(O)C(F)(F)F.Oc1ccc(CCNc2nc(NCCOc3cccc4ccccc34)nc(N3CCNCC3)n2)cc1
The Inhibition of the first is lower: 92% for the first, 96% for the second.

First: Cc1noc(C)c1CN1Cc2ccccc2OC2(CCN(Cc3c[nH]c4cnccc34)CC2)C1.O=C(O)C(F)(F)F
Second: Cc1cccc2nc(-c3ccc(-c4ccc(CN5CCN(c6ccc(C#N)cn6)CC5)cc4)s3)[nH]c12.O=C(O)C(F)(F)F
The Inhibition of the first is lower: 89% for the first, 98% for the second.

First: CN(/N=C/C=C/c1ccc(Cl)cc1)c1nc(NCCc2ccc(O)cc2)nc(N2CCNCC2)n1
Second: O=C(/C=C/c1ccc(Cl)c(Cl)c1)N1CCC(NCc2ccc3[nH]ccc3c2)CC1
The Inhibition of the first is lower: 92% for the first, 97% for the second.

First: O=C(/C=C/c1ccc(Cl)c(Cl)c1)NCCCCCN1CCCN(C(=O)Nc2cccc(Cl)c2)CC1
Second: Cc1nn(CCOC(=O)NC(NCC2COc3ccccc3O2)C(Cl)(Cl)Cl)cc1[N+](=O)[O-] (stereo not given)
The Inhibition of the first is higher: 100% for the first, 99% for the second.

Source: ChEMBL document CHEMBL1157539, “Thousands of chemical starting points for antimalarial lead identification” (Nature, 2010)
